Common to all, as to assay: inhibition of PEG-3 promoter-driven reporter – cell-based, HeLa, luciferase, CREF/GAPDH counter-screen panel, dose response (AID 624167)
A general note: The purpose of a counterscreen is to sort out artefacts and off-target activity.

Experiment [1] addresses PEG-3 (UniProt Q6IN02). The settings on record: CREF/GAPDH counter-screens; HeLa PEG-Prom luciferase reporter, overnight, run 1, dose range 1, at 100 µM (top of the series) unless noted.
In experiment [2] the target is PEG-3 (UniProt Q6IN02). The settings on record: CREF/GAPDH counter-screens; HeLa PEG-Prom luciferase reporter, overnight, run 2, dose range 1, at 100 µM (top of the series) unless noted.
Chain of PEG-3 (Q6IN02 whole entry, looked up): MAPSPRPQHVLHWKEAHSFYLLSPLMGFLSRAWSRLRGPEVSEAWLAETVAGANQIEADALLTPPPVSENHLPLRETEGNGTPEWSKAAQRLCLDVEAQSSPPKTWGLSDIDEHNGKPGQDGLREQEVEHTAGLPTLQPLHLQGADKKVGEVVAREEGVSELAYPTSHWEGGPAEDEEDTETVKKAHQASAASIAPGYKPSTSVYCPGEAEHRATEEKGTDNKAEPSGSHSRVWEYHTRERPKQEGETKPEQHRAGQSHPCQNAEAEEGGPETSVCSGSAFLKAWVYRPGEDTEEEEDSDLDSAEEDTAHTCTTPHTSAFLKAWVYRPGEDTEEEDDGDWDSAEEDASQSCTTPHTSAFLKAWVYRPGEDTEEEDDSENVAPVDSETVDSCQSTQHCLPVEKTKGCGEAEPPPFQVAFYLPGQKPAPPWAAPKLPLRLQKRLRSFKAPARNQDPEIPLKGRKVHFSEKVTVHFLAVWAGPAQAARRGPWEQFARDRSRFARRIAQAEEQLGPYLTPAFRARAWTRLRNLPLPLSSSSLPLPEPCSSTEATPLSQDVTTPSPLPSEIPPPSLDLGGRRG
Experiment [3] concerns Rat fibroblasts (CREF). The settings on record: CREF/GAPDH counter-screens; run 1, dose range 1, at 100 µM (top of the series).
For experiment [4], the system named is Rat fibroblasts (CREF). The settings on record: CREF/GAPDH counter-screens; run 2, dose range 1, at 100 µM (top of the series).

Each structure is given as a SMILES string.

Broadly, the inhibition is the change of the read-out against control, counted positive when it falls.

As for `Cc1cc2c(c(/C=C/C(=O)c3ccccc3)c1)OC1(C=C2)Oc2ccccc2C(=O)N1C` (configuration not stated), the figures for the inhibition with PEG-3 [1] and with PEG-3 [2] were 102% and 101%, respectively.
The like results for `COc1ccc(-c2cc(C(=O)N3CCN(c4ccccc4F)CC3)c3ccccc3n2)c(OC)c1` were, in that order, 27.3% and 47.4%.
On the same counts, the results for `CN(C)CCNc1ccc2nnn3c4ccc(O)cc4c(=O)c1c23` are 102% and 98%.
For the compound `CC(C)CC(N)c1csc(Nc2ccc(C(=O)N(C)Cc3ccccc3)cn2)n1` (configuration not stated), the values for the inhibition with PEG-3 [1] and with PEG-3 [2] were 96.3% and 102%, respectively.
The like results for `COc1ccc2nc3n(c(=O)c2c1)-c1cc2ccccc2cc1C(=O)NC3Cc1ccc(O)cc1` (configuration not stated) were, in that order, 86.9% and 98.8%.
On the same counts, the results for `COc1ccc(C23CC4CC(CC(C4)C2)C3)cc1C(=O)NCCN(C)C` are 101% and 102%.
`COc1cc(/C=C2\SC(=S)N(CCC(=O)N3CCCCC3)C2=O)cc(OC)c1OC`: the inhibition in the experiment with PEG-3 [1] worked out at 98.1%; with PEG-3 [2], 99%.
With `O=C(Nc1ccc(S(=O)(=O)NC2=NCCCCC2)cc1)c1ccc([N+](=O)[O-])s1`, the figures for the inhibition with PEG-3 [1] and in the experiment with PEG-3 [2] were 102% and 101%, respectively.
The like results for `CC(C)CC(N)c1csc(Nc2ccc(C(=O)c3ccccc3)cc2)n1` (configuration not stated) were, in that order, 102% and 101%.
The like results for `O=C(c1ccoc1)N1CCN(c2cc(-c3ccccc3)nc3cc(-c4ccccc4)nn23)CC1` were, in that order, 58.2% and 66%.
On the same counts, the results for `O=C1N[C@@H](c2ccccc2)COC(=O)[C@@H](Cc2ccc(F)cc2)CC/C=C/C[C@H]1CC(=O)N(CCO)Cc1ccccc1` are 95.6% and 97.4%.
As for `O=C(NC1=C(NC2CCS(=O)(=O)C2)C(=O)c2ccccc2C1=O)c1ccccc1` (configuration not stated), the results for the inhibition with PEG-3 [1] and with PEG-3 [2] were 102% and 99.7%, respectively.
Take `CN1CCC(NC(=O)c2cc(-c3cccc(Br)c3)nc3ccccc23)CC1`: the inhibition was 100% with PEG-3 [1] and 101% in the experiment with PEG-3 [2].
The like results for `COc1cc(N=Nc2c(O)c3ccccc3[nH]c2=O)c(OC)cc1N=Nc1ccccc1` were, in that order, -11.2% and -33.1%.
Consider `OC1(c2ccc(Cl)c(Cl)c2)C[n+]2ccccc2N1Cc1ccccc1` (configuration not stated), for which the inhibition with PEG-3 [1] turned out to be 95%; with PEG-3 [2], 101%.
On the same counts, the results for `O=S(=O)(c1cccs1)N1CCN(c2ccnc3cc(Cl)ccc23)CC1` are 83.3% and 90.7%.
Turning to `O=S(=O)(NC1CC(NS(=O)(=O)OCC(Cl)(Cl)Cl)C2CCCCC12)OCC(Cl)(Cl)Cl` (configuration not stated), the inhibition with PEG-3 [1] was determined as 102%; in the experiment with PEG-3 [2], 99.2%.
On the same counts, the results for `c1ccc(CCNc2nc(-c3ccncc3)nc3ccccc23)cc1` are 52.1% and 47.8%.
The like results for `CCOc1cc(CNCCO)cc(Br)c1OCc1ccccc1Cl` were, in that order, 100% and 99.1%.
On the same counts, the results for `CC(=O)Nc1ccc(S(=O)(=O)N(Cc2cccnc2)Cc2cc3ccccc3[nH]c2=O)cc1` are 11.2% and -18.5%.
Take `CCN(CC)CCN1CCN(c2cncc(-c3ccc4ccccc4c3)n2)CC1`: the results for the inhibition with PEG-3 [1] and with PEG-3 [2] were 98.9% and 102%, respectively.
The like results for `COCc1ccc(CN2CCC(C(=O)Nc3cccc(-c4cccc(Cl)c4)c3)CC2)o1` were, in that order, 97.5% and 99%.
The like results for `Oc1[nH]c2ccc(Br)cc2c1N=NC(=S)Nc1ccc(F)cc1` were, in that order, 89.9% and 100%.
On the same counts, the results for `CCn1c2ccccc2c2cc(NC(=O)C(C)OC(=O)c3ccc(NC(=O)CC#N)cc3)ccc21` (configuration not stated) are 97.5% and 83.1%.
`CC(=O)Nc1ccc(Nc2nc(C)c([N+](=O)[O-])c(Nc3ccccc3)n2)cc1`: the inhibition with PEG-3 [1] amounted to 99.5%; with PEG-3 [2], 93.4%.
For `CN(C)CCNC(=O)/C(=C/c1ccc(-c2ccc(Cl)cc2)o1)NC(=O)c1ccccc1`, the inhibition was 102% in the experiment with PEG-3 [1] and 98.6% with PEG-3 [2].
The like results for `COc1ccccc1CN(C)C(=O)c1cc(-c2cc(OC)c(OC)c(OC)c2)nc2ccccc12` were, in that order, 83.8% and 84.7%.
On the same counts, the results for `CN(C)CCNC(=O)c1sc2nc(-c3ccccc3)cc(C(F)(F)F)c2c1N` are 102% and 102%.
The like results for `CCCN1C/C(=C/c2cccc([N+](=O)[O-])c2)C(=O)/C(=C/c2cccc([N+](=O)[O-])c2)C1` were, in that order, 26.2% and 30.1%.
Consider `CC(=O)N1CCN(c2cc(-c3ccccc3)nc3cc(-c4cccc(Cl)c4)nn23)CC1`, for which the inhibition with PEG-3 [1] worked out at 101%; with PEG-3 [2], 95.5%.
Consider `Cc1ccccc1NC(=O)Nc1nc(C(N)C2CCCCC2)cs1` (configuration not stated), for which the inhibition is 98.9% with PEG-3 [1] and 99.7% with PEG-3 [2].
The like results for `CCC1(c2ccccc2)NC(=O)N(CC(=O)Nc2cc(S(=O)(=O)N3CCCCCC3)ccc2OC)C1=O` (configuration not stated) were, in that order, 65.1% and 61%.
On the same counts, the results for `CCc1cccc(CC)c1NC(=S)NCCc1c(C)[nH]c2ccc(C)cc12` are 89.5% and 83.9%.
On the same counts, the results for `c1ccc(-c2cc(-c3nc4ccccc4[nH]3)c3ccccc3n2)cc1` are 86.8% and 88.6%.
In the case of `COc1ccc(-c2cc(C(=O)N(C)Cc3ccccc3F)c3ccccc3n2)cc1OC`, the inhibition in the experiment with PEG-3 [1] is 97.1%; with PEG-3 [2], 94.9%.
Take `CC(=O)NC(c1ccc(Cl)cc1Cl)c1ccc2cccnc2c1O` (configuration not stated): the inhibition with PEG-3 [1] was 96.5%; with PEG-3 [2], 96.7%; with Rat fibroblasts (CREF) [3], -0.0688%; in the experiment on Rat fibroblasts (CREF) [4], 0.461%.
As for `CCC(C)Sc1ccc(-c2nc3ccccn3c2NCc2ccccc2)cc1OC` (configuration not stated), the inhibition with PEG-3 [1] amounted to 102%; in the experiment with PEG-3 [2], 89.4%.
The like results for `CCCCN(C)C(=O)c1ccc(Nc2nc(C(N)CCc3ccccc3)cs2)nc1` (configuration not stated) were, in that order, 98.6% and 94.6%.
The like results for `CCN(Cc1ccccc1)S(=O)(=O)c1ccc(C(=O)N(CCCN(C)C)c2nc3cc4c(cc3s2)OCCO4)cc1` were, in that order, 99.4% and 101%.
The like results for `NC1=NC[C@H](Cc2ccccc2)N1CCc1cc(C(F)(F)F)cc(C(F)(F)F)c1` were, in that order, 101% and 101%.

The values above are taken from PubChem BioAssay.
